# TGFb SMAD3 inh: TGF-b pathway inhibition; 1.2% of 410,000 active; HepG2 CAGA-GFP TGF-b/SMAD3 reporter, GFP fluorescence, 18 h; TGF-beta stimulated, 500 pg/mL final; Potency, µM (series often up to 46.1 µM), usual class: inhibitors; AID 588855; note: nearly all actives have a fitted effect of over 65% in size
#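 First, reporter cells (HEPG2 CAGA-GFP) rested 2 h at 37 degrees C. Next, compounds were pinned in and TGF-beta added to 500 pg/mL final. After 18 h, GFP was imaged per cell and summed per well.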
# IL1B secr inh: blocks inflammasome-driven IL-1 beta release; 4.7% of 360,000 active; THP-1 LPS/ATP IL-1B secretion, AlphaLISA, 16 h; active compounds read low; activity change, % at 57.5 µM; in the data active = activity change below about -50%; inconclusive = mostly about -30% to -49%
#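 Secreted IL-1B measured by AlphaLISA bead assay after 16 h compound exposure of THP-1 cells; compounds (final up to 57.5 uM) added 1 h before LPS (250 ng/mL) and ATP (1.25 mM) stimulation; lower signal means less secretion.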
# HT1080 IDH1KD tx: HT-1080 IDH1 knockdown cell toxicity (counter line). HT-1080 IDH1 knockdown viability, ATP luminescence, 48 h. Potency, µM (highest dose often 46.1 µM), most hits filed as cytotoxic. 2% of 360,000 active
#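 CellTiter-Glo luminescence after 48 h compound exposure at 37 degrees C of IDH1-knockdown HT-1080 cells in 5% FBS RPMI. %Activity scaled between DMSO wells and cell-free media wells, with curves fitted and assigned curve classes.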
# HT1080NT lethal: kills 2HG-producing HT-1080-NT fibrosarcoma cells | Potency, µM (doses to about 46.1 µM), usual class: cytotoxic | 1.6% of 360,000 active | AID 686970 | HT-1080-NT fibrosarcoma viability, CellTiter-Glo ATP luminescence, 48 h;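 note: NT is the 2HG producing partner of a matched IDH1 knockdown line; nearly all actives have a fitted effect of over 55% in size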
#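 HT-1080-NT; 750 cells/well; 5% FBS RPMI; 48 h compound, 37 degrees C; CellTiter-Glo luminescence; curve fitting and curve-class assignment.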
# Giardia killer: kills Giardia lamblia; Giardia lamblia trophozoite viability; activity change, % at 7.66 µM, hits read low; 0.15% of 340,000 active; AID 540267; in the data active = activity change below about -80%; inconclusive = between about -30% and that limit;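 note: parasites exposed to compound for two days anaerobically before the ATP read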
#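 Giardia trophozoites, 100 cells per well, were exposed to compounds for 48 hrs at 37 deg C under anaerobic conditions; viability was then read as ATP content by bioluminescence after 15-30 min at room temperature.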
# HepG2 viability: HepG2 cytotoxicity, counter-screen for TGF-b inhibitors; 0.76% of 410,000 active; HepG2 CAGA-GFP viability, ATP luminescence, 18 h; Potency, µM (doses to about 46.1 µM), hits mostly cytotoxic
#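 CellTiter-Glo luminescence gave cytotoxicity after 18 hours at 37 degrees C. The cells were HepG2 CAGA-GFP in 1% FBS DMEM, stimulated with 500 pg/mL TGF-beta after compound addition. %Activity was normalised to no-cell wells (complete cell-killing) and DMSO (no toxicity), and curves were fitted and classified.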
# Hits are given with their value; . = inactive; ? = inconclusive; / = no result shown; [ ] = remark or other dose. This is a sample that favours compounds with a hit; in the whole collection about 6.5% have one here. Unless noted, calls come from the whole dose curve; as a rule, active = well fitted curve in the direction sought with a large enough effect; inconclusive = small, poorly fitted or top-dose-only effect, or another doubt; inactive = no such curve, though single readings can be large; an effect the other way counts as inactive or inconclusive.
SMILES,TGFb SMAD3 inh,IL1B secr inh,HT1080 IDH1KD tx,HT1080NT lethal,Giardia killer,HepG2 viability
Cc1cccc(N(CC(=O)NC2CC3CCC2C3)S(=O)(=O)c2ccccc2)c1 (stereo not drawn),.,.,.,.,.,.
c1ccc(-c2cccc(-c3ccccn3)n2)nc1,.,.,0.28µM,?,.,.
Cc1ccc(C)c(Cn2c(CN(C)Cc3ccccc3)nc3c2c(=O)n(C)c(=O)n3C)c1,?,.,.,.,.,.
Cc1cc(/C=C(\C#N)C(=O)Nc2ccccc2)c(C)n1-c1ccc(C(=O)O)cc1,.,?,.,.,.,.
Cc1ccc(C)c(N2CCN(C(=O)c3ccc4[nH]c(C)c(C)c4c3)CC2)c1,.,/,/,/,/,.
CN(Cc1ccc(F)cc1)C(=O)c1cccc(NS(=O)(=O)c2ccccc2)c1,.,.,.,.,.,.
O=C(Nc1ccc(O)cc1)C1CC=CCC1 (stereo not drawn),.,.,.,.,.,.
COc1ccc(CN2CCN(Cc3ccc4cc(F)ccc4n3)CC2CCO)c(C)c1C (stereo not drawn),?,?,18µM,?,.,.
Cc1ccccc1NC1=C(Cl)C(=O)OC1OC(=O)c1ccco1 (stereo not drawn),.,?,11µM,?,.,.
CCCCCCC(=O)N(O)C1CC(=O)N(c2ccc(Cl)cc2)C1=O (stereo not drawn),?,-51,.,.,.,.
CCC(C)c1ccccc1N1CC(C(=O)N(C)CC(=O)Nc2cccc(F)c2)CC1=O (stereo not drawn),.,-60.9,.,.,.,.
COc1ccc(N2CCC(CNC(=S)Nc3c(C)cc(C)cc3C)C2)cc1 (stereo not drawn),?,.,.,.,.,.
Cc1sc2ncnc(N3CCN(CCOc4ccc(Cl)cc4)CC3)c2c1C,.,-58,?,?,.,.
COc1ccc(OCCN2CCC(C(=O)NC(c3ccc(Cl)cc3)c3ncccc3C)CC2)cc1 (stereo not drawn),?,/,20.6µM,?,/,.
CCOc1ccc(/C(CCC(=O)O)=N/NC(=S)NC(C)C)cc1,.,.,.,.,.,.
CCOC(=O)CC(NC(=O)CCc1c(C)nc2c(-c3ccccc3)c(C)nn2c1C)c1ccc(OC(C)C)cc1 (stereo not drawn),15.8µM,/,/,/,/,.
CCN(CCO)Cc1csc2ccc(C(C)(C)C)cc12,.,-57,.,.,.,.
CCCCN1C(=O)/C(=C/C=C2/CC(C)(C)CN2C)SC1=S,.,-59,.,.,.,.
Cc1ccc(NC(=S)N(CCN2CCCCC2)Cc2ccco2)cc1Cl,.,-98,?,?,.,.
O=C(CCCC(=O)NCCc1ccccc1)NCCc1ccccc1,.,.,.,.,.,.
COCCNC(=S)N/N=C(\C)c1ccc(Cl)c(Cl)c1,8.91µM,.,.,.,.,.
Cc1ccc(NC(=O)c2cc(S(=O)(=O)N3CCCCC3)cs2)cc1,.,-73,.[9.24 µM],?,.,.
CC1(C)CC(NC(=S)Nc2ccc(S(N)(=O)=O)cc2)CC(C)(C)N1,.,.,.,.,.,.
COc1cc2c(cc1OC)C(=O)C(Br)CC2 (stereo not drawn),?,.,?,?,/,15.8µM
O=C1COc2ccc(-c3csc(NCCc4ccccc4)n3)cc2N1,.,-76,.,.,.,.
SMILES,TGFb SMAD3 inh,IL1B secr inh,HT1080 IDH1KD tx,HT1080NT lethal,Giardia killer,HepG2 viability
O=C(NCCO)c1cccc(-c2ccc3nncn3c2)c1,.,.,.,.,/,.
COc1ccc(NC(=O)CCCOc2cc(=O)n(C)c3ccccc23)c(OC)c1,.,/,/,/,/,.
CC(=O)Nc1ccc(-c2ccnc3c2CC(C(=O)Nc2cccc(C(C)=O)c2)O3)cc1 (stereo not drawn),.,.,.,.,/,.
CN(O)/C=N/C(=S)Nc1ccc(Cl)cc1Cl,?,.,.,.,.,.
Clc1nssc1=Nc1ccccc1,.,.,.,.,.,.
Cn1cnc([N+](=O)[O-])c1S(=O)(=O)c1cccc(Cl)c1,?,?,?,?,.,.
O=[N+]([O-])c1ccc(N2CCN(Cc3ccc([N+](=O)[O-])o3)CC2)cc1,.,.,.,.,?,.
CCOc1ccc(OCCC(=O)OCC(=O)N2CCN(S(=O)(=O)c3ccc(Cl)cc3)CC2)cc1,?,-85,?,?,.,.
COCC1CCN(C(=O)CCc2nnc(C3(c4ccc(Cl)cc4)CCC3)o2)CC1,.,.,.,.,.,.
C/C(CC(=O)Nc1cccc(Cl)c1Cl)=N\NC(=O)c1ccccc1N,.,-56,.,.,.,.
CN(C)c1ccc(-c2nc3ccccc3n2C)cc1,?,-66,11µM,?,?,8.9µM
COc1ccc(C)cc1NCc1cccc(OC)c1OC,.,.,.,.,.,.
Clc1ccc(OCCOCCNCc2ccccc2)cc1Cl,11µM,.,.,.,.,.
COCCN(C(=O)COC(=O)/C=C/c1cccs1)c1c(N)n(Cc2ccccc2)c(=O)[nH]c1=O,.,.,.,.,.,.
Cc1cc(C(C)(C)C)ccc1OCCn1ccnc1,.,.,.,.,.,.
Cc1ccc(O)c(NC(=S)NC(=O)c2ccccc2Cl)c1,.,-58.1,?,?,.,.
CCCc1nnc(NC(=O)c2nc(S(=O)(=O)Cc3cccc(C)c3)ncc2Cl)s1,?,?,?,?,.,.
O=P(OC1CCCCC1)(OC1CCCCC1)C(Nc1ccccc1)c1cccnc1 (stereo not drawn),.,-72,.,.,.,.
Cn1c(/C(C#N)=C(\O)c2ccc([N+](=O)[O-])s2)nc2ccccc21,.,.,.,.,-86,.
CCc1cccc(NC(=O)CSCc2nc3sc(C)c(C)c3c(=O)[nH]2)c1,.,.,.,.,.,.
CC1CC1C(=O)N1CCN(S(=O)(=O)c2cc(C(F)(F)F)cc(C(F)(F)F)c2)CC1 (stereo not drawn),14.1µM,.,.,.[9.24 µM],.,.
COc1cc2c(NC3CCN(C(C)C)CC3)nc(N3CCCN(C)CC3)nc2cc1OCCCN(C)C,10µM,/,/,/,/,.

# Screening results (PubChem BioAssay)
